MBNL1 CUG block = qHTS Assay for Inhibitors of MBNL1-poly(CUG) RNA binding; TR-FRET MBNL1-His/biotin-(CUG)12 binding, 665/545 ratio; AID 2675, 2010; Potency, µM (doses to about 57.5 µM), without a hit: at the top dose activity change, negative = inhibition, actives largely listed as inhibitors; 280,000 tested, 0.036% active; Muscleblind-like protein 1 (Homo sapiens), Q9NR56; active means well fitted inhibition curve with a large enough effect in the signal ratio, with a control signal flat, not every such curve was filed as active; inconclusive means small, poorly fitted or top-dose-only effect, or effect the other way, or a change in a side signal; inactive means no such curve, though single readings can be large or run the other way; the % refers to the signal ratio; further: potency means the concentration at half of the fitted maximal effect; on the % scale 0 is the no-effect control and ±100 the full control effect
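Ratiometric TR-FRET (665 over 545 nm, excitation 340 nm) tracks disruption of MBNL1-His/biotin-(CUG)12 complex after 60 min at room temperature, with compounds at 92 nM to 58 uM final.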
Six1-Eya2 blk = qHTS Assay for Inhibitors of the Six1/Eya2 Interaction. Homeobox protein SIX1 (Homo sapiens) + Protein phosphatase EYA2 (Homo sapiens), …. AlphaScreen GST-Six1/His-Eya2 binding, biochemical; active compounds read low. activity change, % (concentration not given with the values). 360,000 tested, 0.56% active. AID 651725, 2012; in the data active means activity change below about -65%; inconclusive means mostly about -30% to -63%; further: on the % scale 0 is the no-effect control and ±100 the full control effect
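GST-Six1 + His-Eya2 (5X stock: 250/500 nM); Tris pH 8.0, 300 mM NaCl, 0.05% BSA, 0.02% Tween 20; GSH donor/Ni acceptor beads; 1 h 37 °C dark; AlphaScreen readout.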
Eya2 phos inh = qHTS Assay for Inhibitors of the Phosphatase Activity of Eya2; Potency, µM (doses to about 76.9 µM), inactives show at the top dose activity, negative = inhibition, actives largely listed as inhibitors; recombinant Eya2, OMFP fluorescence dephosphorylation (OMFP is methylfluorescein phosphate); AID 488837, 2010; 330,000 tested, 0.006% active; further: potency means the concentration at half of the fitted maximal effect; on the % scale 0 is the no-effect control and ±100 the full control effect
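Eya2 (0.2 uM) preincubated 10 min at ambient with compound, then OMFP substrate added at 50 uM; 10 min reaction in 50 mM HEPES pH 7.5, 50 mM NaCl, 5 uM MgCl2, 0.05% BSA, 1 mM DTT. Fluorescence read at Ex 485/Em 525 nm.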
L3MBTL1 inh = qHTS Assay for the Inhibitors of L3MBTL1; Lethal(3)malignant brain tumor-like protein 1 (Homo sapiens), Q9Y468; AlphaScreen L3MBTL1–H3K9me1 peptide binding; Potency, µM (doses to about 57.1 µM), for inactives: top-dose activity, negative = inhibition, most hits filed as inhibitors; 230,000 tested, 0.66% active; AID 485360, 2010; further: potency means the concentration at half of the fitted maximal effect; on the % scale 0 is the no-effect control and ±100 the full control effect; nearly all actives have a fitted effect of over 60% in size
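AlphaScreen proximity signal between nickel-chelate acceptor and streptavidin donor beads (final 10 ug/mL) reports binding of 50 nM L3MBTL1 to 75 nM biotin-H3 K9me1 peptide; complex incubated with compounds 30 min at room temperature; cefsulodin titration as control.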
CtBP-E1A blk = qHTS Assay for Inhibitors of the CtBP/E1A Interaction; AlphaScreen GST-E1A/His-CtBP binding, 1536-well; active compounds read low; activity change, % (test concentration not listed); 340,000 tested, 0.49% active; CtBP / adenovirus E1A interaction (AlphaScreen); AID 651724, 2012; in the data active means activity change below about -65%; inconclusive means mostly about -30% to -63%; further: on the % scale 0 is the no-effect control and ±100 the full control effect
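Steps: dispense buffer (Tris pH 8.0, NaCl 300 mM, TCEP 1 mM, BSA, Tween 20); add 5X protein mix (GST-E1A, His-CtBP, 125 nM each); pin 23 nL compound; 2 h at 37 °C, dark; add 5X beads (50 ug/mL); 1 h; read.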
CBFb RUNX1 block = qHTS Assay for Compounds Blocking the Interaction Between CBF-beta and RUNX1 for the Treatment of Acute Myeloid Leukemia; AlphaScreen CBFb-His/RUNX1-biotin binding, biochemical; Potency, µM (highest dose often 59.8 µM), inactives show top-dose activity, negative = inhibition, most hits filed as inhibitors; 230,000 tested, under 10 active; further: % of control where 0% means no effect
Target sequence (Q01196 whole entry, looked up): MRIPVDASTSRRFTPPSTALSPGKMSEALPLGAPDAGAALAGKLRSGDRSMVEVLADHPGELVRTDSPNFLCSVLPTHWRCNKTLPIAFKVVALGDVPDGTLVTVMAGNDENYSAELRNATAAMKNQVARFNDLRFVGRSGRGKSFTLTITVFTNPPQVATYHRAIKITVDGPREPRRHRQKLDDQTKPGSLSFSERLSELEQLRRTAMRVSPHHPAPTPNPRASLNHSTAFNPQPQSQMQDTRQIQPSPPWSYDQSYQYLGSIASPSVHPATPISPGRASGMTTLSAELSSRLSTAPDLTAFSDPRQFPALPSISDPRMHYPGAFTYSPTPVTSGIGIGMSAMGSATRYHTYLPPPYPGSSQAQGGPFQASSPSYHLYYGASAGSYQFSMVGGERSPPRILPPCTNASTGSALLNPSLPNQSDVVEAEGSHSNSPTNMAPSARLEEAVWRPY
Target sequence (Q13951 whole entry, looked up): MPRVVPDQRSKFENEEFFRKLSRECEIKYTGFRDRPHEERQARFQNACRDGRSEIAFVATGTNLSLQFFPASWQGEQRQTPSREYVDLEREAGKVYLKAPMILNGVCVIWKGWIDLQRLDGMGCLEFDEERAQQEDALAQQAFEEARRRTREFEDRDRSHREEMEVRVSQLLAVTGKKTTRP
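Interaction loss through any mechanism counts as activity. Pre-formed complex of His-CBF-beta and biotin-RUNX1 (30 nM apiece) is incubated with compound 15 min, then with 50 ng nickel and 50 ng streptavidin beads for 90 min before AlphaScreen detection.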
MBNL1 TRFRET = qHTS Assay for Inhibitors of MBNL1-poly(CUG) RNA binding: Initial hit validation from the primary screen; shares compounds with MBNL1 CUG block; TR-FRET MBNL1-His / biotin-(CUG)12 binding, 60 min; Potency, µM (series often up to 57.6 µM), without a hit: at the highest dose activity change, negative = inhibition, usual class: inhibitors; 140 tested, 50% active
MBNL1-CUG Alpha = qHTS Assay for Inhibitors of MBNL1-poly(CUG) RNA binding: Initial hit validation in AlphaScreen assay for MBNL1-(CUG)12 binding | Potency, µM (top dose mostly 57.7 µM), without a hit: at the highest dose activity, negative = inhibition, hits mostly inhibitors | AID 493205, 2011 | AlphaScreen MBNL1-His / biotin-(CUG)12 binding | shares compounds with MBNL1 CUG block | 140 tested, 30% active
Menin-MLL HTRF = qHTS Assay for Inhibitors of MBNL1-poly(CUG) RNA binding: Counterscreen HTRF assay; shares compounds with MBNL1 CUG block; His-Menin/biotin-MLL peptide TR-FRET counterscreen; Potency, µM (top dose mostly 57.6 µM), without a hit: top-dose activity, negative = inhibition, hits mostly inhibitors; 120 tested, 20% active; AID 651843, 2012
The depositor's hits bear a star; [ ] = another dose, or the depositor's remark. Hits are enriched below; roughly 0.89% of the tested compounds scored in any of these assays. Unless noted, the call rests on the fitted dose curve; in most records, active means well fitted curve in the direction sought with a large enough effect; inconclusive means small, poorly fitted or top-dose-only effect, or another doubt; inactive means no such curve, though single readings can be large; an effect the other way counts as inactive or inconclusive.

Screening COc1cccc(/C=N/NC(=O)C(c2ccncc2)N2CCOCC2)c1 (stereo not drawn) returned MBNL1 CUG block 14%, Six1-Eya2 blk -3, Eya2 phos inh 13%, L3MBTL1 inh 13%, CtBP-E1A blk 9 and CBFb RUNX1 block 1%.
`O=C(NNc1ccc(Cl)cc1)c1c(F)cccc1Cl` gave MBNL1 CUG block -16%, Six1-Eya2 blk -5, Eya2 phos inh 12%, L3MBTL1 inh 1%, CtBP-E1A blk -2 and CBFb RUNX1 block 9%.
Screening Cc1ccc(N2CC(C(=O)OCc3nnc(-c4ccccc4)o3)CC2=O)cc1 (stereo not drawn) returned Six1-Eya2 blk -5, Eya2 phos inh 10%, L3MBTL1 inh -4% and CtBP-E1A blk 3.
For CC(C(=O)N1CCc2ccccc21)N1CCN(S(=O)(=O)c2ccc3c(c2)OCCCO3)CC1 (stereo not drawn) the results were Six1-Eya2 blk -6 and CtBP-E1A blk -5.
CCC/C=C/c1ccc(CN2C(C(C)C)C(=O)N(Cc3cn(CCC4OCCO4)nn3)CCS2(=O)=O)cc1 (stereo not drawn) was read as Six1-Eya2 blk -10 and CtBP-E1A blk inconclusive.
For NCCCC(N)CC(=O)NCC1NC(=O)C(CO)NC(=O)C(N)CNC(=O)C(C2CCN=C(N)N2)NC(=O)/C(=C/NC(N)=O)NC1=O (stereo not drawn) the results were MBNL1 TRFRET -1% and MBNL1-CUG Alpha -7%.
O=C(Nc1cccnc1Cl)c1cc(-c2cccc(O)c2)on1 was read as MBNL1 CUG block 7.1µM*, Six1-Eya2 blk -30, Eya2 phos inh 0%, CtBP-E1A blk -12, MBNL1 TRFRET 13µM*, MBNL1-CUG Alpha inconclusive and Menin-MLL HTRF -62%.
CC(C)OC(=O)CSc1nnc(-c2cnccn2)n1C was read as MBNL1 CUG block 40µM*, Six1-Eya2 blk 8, Eya2 phos inh 0%, L3MBTL1 inh 31%, CtBP-E1A blk -2, CBFb RUNX1 block -2%, MBNL1 TRFRET inconclusive, MBNL1-CUG Alpha -10% and Menin-MLL HTRF 0%.
O=C(c1cncs1)N1CCCC(CNS(=O)(=O)c2cccs2)C1 (stereo not drawn) was read as MBNL1 CUG block -6%, Six1-Eya2 blk -3, Eya2 phos inh 2%, L3MBTL1 inh -2%, CtBP-E1A blk 4 and CBFb RUNX1 block 3%.
COCCNC(=O)CCC1CCN(C/C=C/c2ccccc2OC)CC1 was read as MBNL1 CUG block -34%, Six1-Eya2 blk -7, Eya2 phos inh 10%, L3MBTL1 inh 40%, CtBP-E1A blk -2, MBNL1 TRFRET -20%, MBNL1-CUG Alpha inconclusive and Menin-MLL HTRF 5%.
CCCCC[C@H](O)/C=C/[C@@H]1[C@@H](C/C=C\CCCC(=O)OC)[C@@H](O)C[C@H]1O was read as Six1-Eya2 blk -18, Eya2 phos inh -2%, L3MBTL1 inh inconclusive, CtBP-E1A blk 12, CBFb RUNX1 block 1%, MBNL1 TRFRET inconclusive, MBNL1-CUG Alpha 10µM* and Menin-MLL HTRF 2%.
Screening COc1ccc(-c2nc3ccncc3[nH]2)cc1OC returned MBNL1 CUG block 20µM*, Six1-Eya2 blk -3, Eya2 phos inh -4%, L3MBTL1 inh 1%, CtBP-E1A blk 1, CBFb RUNX1 block 1%, MBNL1 TRFRET 6.5µM*, MBNL1-CUG Alpha -8% and Menin-MLL HTRF 18µM*.
Screening CCOc1ccc2[nH]c(=O)c(C(c3nnnn3Cc3ccco3)N3CCN(C)CC3)cc2c1 (stereo not drawn) returned MBNL1 CUG block inconclusive, Six1-Eya2 blk -1, Eya2 phos inh -23%, L3MBTL1 inh -25%, CtBP-E1A blk -7, MBNL1 TRFRET -6%, MBNL1-CUG Alpha -10% and Menin-MLL HTRF 4%.
For Cn1nccc1NC(=O)Nc1cccc(Br)c1 the results were MBNL1 CUG block 10µM*, Six1-Eya2 blk 21, Eya2 phos inh 0%, CtBP-E1A blk 6, MBNL1 TRFRET 8.2µM*, MBNL1-CUG Alpha -5% and Menin-MLL HTRF 26µM*.
`O=C(Nc1nc2ccccc2s1)c1cnccn1` gave MBNL1 CUG block 1%, Six1-Eya2 blk -8, Eya2 phos inh -16%, CtBP-E1A blk 9 and CBFb RUNX1 block -2%.
`Cc1oc2nc(SCCCC(=O)NCCO)nc(N)c2c1C` gave MBNL1 CUG block 20µM*, Six1-Eya2 blk 5, Eya2 phos inh 7%, L3MBTL1 inh 4%, CtBP-E1A blk 9, CBFb RUNX1 block -1%, MBNL1 TRFRET inconclusive, MBNL1-CUG Alpha inconclusive and Menin-MLL HTRF -3%.
N#CCCNS(=O)(=O)c1ccc(C(=O)OCCCOC(=O)c2ccc(S(=O)(=O)NCCC#N)cc2)cc1 was read as MBNL1 CUG block -4%, Six1-Eya2 blk 6, Eya2 phos inh -3% and CtBP-E1A blk 6.
`O=C(Nc1ccc(Br)cc1)Nn1cnnc1` gave MBNL1 CUG block 32µM*, Six1-Eya2 blk -17, Eya2 phos inh -10%, CtBP-E1A blk -14, MBNL1 TRFRET 41µM*, MBNL1-CUG Alpha 13% and Menin-MLL HTRF inconclusive.
Screening Cc1cccc(C(C)Nc2ccc([N+](=O)[O-])cn2)c1 (stereo not drawn) returned MBNL1 CUG block inconclusive, Six1-Eya2 blk -1, Eya2 phos inh -26%, L3MBTL1 inh -25%, CtBP-E1A blk -10 and CBFb RUNX1 block 13%.
For Cc1ccc(NC2c3ncccc3C(=O)N2Cc2cccs2)cc1 (stereo not drawn) the results were MBNL1 CUG block 40µM*, Six1-Eya2 blk -8, Eya2 phos inh 15%, CtBP-E1A blk 4, CBFb RUNX1 block -7%, MBNL1 TRFRET 52µM*, MBNL1-CUG Alpha 26µM* and Menin-MLL HTRF -4%.

From PubChem BioAssay
